# Screens: PubChem BioAssay, National Center for Advancing Translational Sciences (NCATS)
# Rows were chosen to be rich in hits. Some 11% of all compounds tested hit in one or more screens of this group.
# NS1 inh: inhibitors of influenza NS1 protein function; Potency, µM (top dose mostly 46.1 µM); 270,000 tested, 0.4% active; AID 2326; calls by dose curve; also: actives are rising curves; nearly all actives have a fitted effect of over 50% in size
#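 OD600 was taken as the measure of yeast growth restored by compound in an NS1-expressing S. cerevisiae strain. Cells had been washed out of glucose medium and diluted 1:100 into galactose -URA medium, pH 6.0.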
# Pf growth 96h: P. falciparum growth inhibition at 96 hours; P. falciparum luciferase reporter growth, 96 h; Potency, µM (titrated, usually from 28.7 µM), hits mostly inhibitors; 320,000 tested, 6.9% active
#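 P. falciparum expressing integrated firefly luciferase, in erythrocytes at 2% hematocrit, 0.05% parasitemia, incubated with compounds 96 h at 37 C, 5% CO2. Growth inhibition read as loss of luminescence; two-generation exposure targets delayed-death apicoplast inhibitors.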
# Sm TGR block: S. mansoni TGR enzyme inhibition; 360,000 tested, 3% active; Potency, µM (top dose mostly 114 µM), usual class: inhibitors; purified TGR, DTNB reduction, TNB absorbance 405 nm; also: nearly all actives have a fitted effect of over 60% in size
#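 TGR 20 nM + NADPH 100 uM (dispensed conc.), cpd preinc 15 min RT; start with NADPH (500 uM addition) then DTNB (15 mM addition). Kinetic TNB absorbance, 405 nm filter. Four-parameter Hill fit across titration.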
# AMA1 RON2 block: disrupts binding of P. falciparum AMA1 to RON2 | AlphaScreen AMA1-biotinylated RON2 peptide binding | Potency, µM (highest dose often 58.2 µM), hits mostly inhibitors | 360,000 tested, 0.2% active; also: nearly all actives have a fitted effect of over 45% in size
#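 AMA1 (3D7) with his tag at 25 nM final met compounds first, then biotinylated RON2 peptide at 25 nM; detection used donor plus acceptor beads, 10 µg/mL apiece, read by AlphaScreen after 30 min at room temperature.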
# Pf growth 48h: P. falciparum growth inhibition at 48 hours (one generation). P. falciparum luciferase growth in erythrocytes, 48 h. Potency, µM (highest dose often 28.7 µM), hits mostly inhibitors. AID 504832. 310,000 tested, 5.9% active
#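 First compound was added to culture medium, then infected red cells at 0.1% parasitemia and 2% hematocrit (final). After incubation at 37 C under 5% CO2, luciferase detection reagent was dispensed and light output recorded.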
# Hits are given with their value; n = inactive; u = inconclusive; x = no result given; [ ] = another dose, or the depositor's remark. Unless noted, calls follow the shape of the dose curve; as a rule, active = well fitted curve in the direction sought with a large enough effect; inconclusive = small, poorly fitted or top-dose-only effect, or another doubt; inactive = no such curve, though single readings can be large; an effect the other way counts as inactive or inconclusive.
SMILES,NS1 inh,Pf growth 96h,Sm TGR block,AMA1 RON2 block,Pf growth 48h
CCC(=O)N(CCC(c1ccco1)c1ccccc1OC)Cc1cccs1 (centres undefined),n,10.4µM,17.8µM,n,x
Cc1oc(-c2ccc(Cl)cc2)nc1CN1CCCC(C(=O)NCCCN2CCOCC2)C1 (centres undefined),n,n,79.4µM,n,u
O=C(CSc1nc2ccccc2n1Cc1ccccc1)N/N=C/c1ccco1,n,u,n,n,u
Cc1cc(C)cc(NC(=S)Nc2cccc3ccccc23)c1,n,n,n,n,n
NNc1nc(N)c2c(n1)-c1ccccc1CC21CCCC1,n,1.7µM,n,n,10µM
C/C(CC(=O)Nc1ccc(N(C)C)cc1)=N\NC(=O)c1ccccn1,n,n,u,n,n
Cc1ccc(N(CC(=O)NCc2ccc(F)cc2)S(=O)(=O)c2cccs2)cc1,n,4.7µM,n,n,x
COC(=O)C1=C(C)N(Cc2ccccc2)C(=O)N[C@H]1c1ccco1,x,x,x,n,x
CCN1C(=O)[C@@H]2[C@@H](c3ccc(SC4CCCCC4)cc3)N3CCC[C@@]3(C(=O)OC)[C@@H]2C1=O,x,9.28µM,n,n,13.1µM
COc1ccc(Cn2c(=O)[nH]c3cc(C(=O)N4CCN(Cc5ccccc5)CC4)ccc3c2=O)cc1,n,n,n,n,u
Cc1ccc(OCC(=O)NNC(=O)Cc2ccc(S(=O)(=O)N3CCOCC3)s2)cc1,x,u,n,n,u
CCCCOc1ccc(C2(C(=O)O)CCCC2)cc1,n,u,n,n,n
O=C(NCc1cccnc1)c1ccc2c(c1)C(=O)N(Cc1ccccc1)C2=O,n,4.1µM,n,n,n
CN(C)CCC(C#N)(c1ccccc1)c1ccccc1,n,x,x,x,x
Oc1cccc(Nc2nc(O)c(/C=C3\C=Nc4ccccc43)s2)c1,n,n,n,n,n
COc1ccc(C(=O)N2CCN(C(=O)c3ccco3)CC2)cc1,n,u,n,n,n
C=CCNc1ccccc1S(=O)(=O)NCc1ccccc1,x,x,x,n,x
CCOc1ccc(/C(C)=N/N2C(=O)C(CC(=O)Nc3ccc(OC)cc3[N+](=O)[O-])SC2=Nc2cccc(C)c2C)cc1 (centres undefined),n,2.3µM,18µM,n,2.1µM
O=C(Nc1cc(Cl)ccc1Cl)c1ccc2c(c1)N(Cc1cccc(Cl)c1)C(=O)c1ccccc1S2=O (centres undefined),x,x,n,x,x
COc1ccc(CNC(=S)Nc2ccccc2-c2ccccc2)cc1,x,8.3µM,n,x,u
Cc1cccc(NC(=S)Nc2cccc3ccccc23)c1,n,u,n,n,10µM
C/C(CCN1CCc2nc(-c3ccccc3)c(-c3ccccc3)cc2C1)=N\O[C@H](C)c1cn([C@H](CO)Cc2ccccc2)nn1,n,13µM,u,x,9.3µM
C/C(=N/NC(=O)CSc1nc2ccccc2n1C)c1ccco1,n,u,n,n,n
COc1cccc(-c2cc(C(=O)N3CCN(S(=O)(=O)c4ccc(Br)cc4)CC3)[nH]n2)c1,n,13µM,n,n,n
Cc1cc(N2CCN(C)CC2)nc2ccc(NC(=S)N3CCN(c4ccc(Cl)cc4)CC3)cc12,x,n,n,n,13µM
SMILES,NS1 inh,Pf growth 96h,Sm TGR block,AMA1 RON2 block,Pf growth 48h
Cc1ccc(C(=O)NCc2ccc3c(c2)OCO3)c(Cl)c1,x,x,x,n,x
Cc1ccc(S(=O)(=O)/N=C2/NC(=O)/C(=C\c3cc(Br)cc(Br)c3O)S2)cc1,u,n,28.2µM,n,n
O=C(NCc1ccco1)[C@@H]1CCCN1C(=O)c1cccs1,n,x,39.8µM,n,n
Cc1cc(C(=O)OCC(=O)N2CC(C)CC(C)C2)c(C)o1 (centres undefined),n,u,25µM,n,n
c1ccc(CN2CCC(N3CCN(Cc4ccc5c(c4)OCO5)CC3)CC2)cc1,n,u,n,n,15µM
Cc1ccc(/C([O-])=C(/C(=S)NCc2ccco2)[n+]2ccccc2)cc1,n,u,u,x,x
CC(C)CN(C(=O)CCNC(=O)c1ccccc1Cl)C1CCS(=O)(=O)C1 (centres undefined),x,n,n,n,n
O=C(NCc1ccco1)c1ccc(Cn2cc([N+](=O)[O-])cn2)o1,n,x,n,n,n
CCSc1nnc(NC(=O)c2c(-c3ccccc3Cl)noc2C)s1,u,5.86µM,n[11.4 µM],n,x
COc1ccc(OC)c(S(=O)(=O)N(C)CC(=O)Nc2cc(Cl)ccc2OC)c1,n,7.4µM,n,n,9.3µM
COc1ccc(CN2C(=O)C(CC(=O)NC3CC3)CC(C(=O)N3CCOCC3)=C2C)cc1 (centres undefined),x,x,x,n,x
COc1ccc(C(c2nnnn2C2CCCC2)N2CCN(c3ccccc3)CC2)cc1 (centres undefined),n,u,n,n,9.3µM
